Experimental findings from PubChem BioAssay (NCATS) are described below.

Results filed as inconclusive are left out. The source made the active and inactive calls. Calls come from the whole dose curve; as a rule, active = well fitted curve in the direction sought with a large enough effect; inconclusive = small, poorly fitted or top-dose-only effect, or another doubt; inactive = no such curve, though single readings can be large; an effect the other way counts as inactive or inconclusive.

Sequence of ATP-dependent DNA helicase Q1 (Homo sapiens) (P46063 whole entry, looked up): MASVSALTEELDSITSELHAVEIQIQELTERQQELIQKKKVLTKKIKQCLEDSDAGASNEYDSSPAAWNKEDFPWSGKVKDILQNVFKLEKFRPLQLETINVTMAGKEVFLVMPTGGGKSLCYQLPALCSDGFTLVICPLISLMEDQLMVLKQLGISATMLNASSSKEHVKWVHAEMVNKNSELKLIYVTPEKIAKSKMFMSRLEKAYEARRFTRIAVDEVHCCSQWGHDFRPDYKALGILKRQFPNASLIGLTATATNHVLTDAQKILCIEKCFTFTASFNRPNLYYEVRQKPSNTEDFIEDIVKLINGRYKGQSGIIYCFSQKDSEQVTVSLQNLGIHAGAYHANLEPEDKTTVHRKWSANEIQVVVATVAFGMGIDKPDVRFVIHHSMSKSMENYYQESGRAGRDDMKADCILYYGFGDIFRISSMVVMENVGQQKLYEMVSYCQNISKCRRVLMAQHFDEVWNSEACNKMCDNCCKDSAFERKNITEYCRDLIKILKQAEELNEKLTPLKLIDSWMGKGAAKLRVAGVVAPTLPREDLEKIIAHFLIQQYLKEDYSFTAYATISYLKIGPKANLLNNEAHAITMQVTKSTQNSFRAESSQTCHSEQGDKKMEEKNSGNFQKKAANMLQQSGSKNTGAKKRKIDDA

Test system in the first assay: not listed separately
In words: qHTS for differential inhibitors of proliferation of Plasmodium falciparum line 7G8 (AID 1815).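 Note: parasite growth measured after three days of incubation; plate controls were vehicle wells for no effect and reference inhibitor wells for full effect.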 The note with it: Plasmodium falciparum 7G8 proliferation inhibition; series mostly up to 28.7 µM; activity change, negative = inhibition: at the top concentration.
`COc1ccc2[nH]cc(CCN(C)C)c2c1`: the “activity change, negative = inhibition” value is -8.6% (inactive).
Turning to `COc1cc(CCN)ccc1O`, the “activity change, negative = inhibition” value is -4.95% (inactive).
As for `C[N+]1(C)CCc2cc3c(cc2C1C1OC(=O)c2c1ccc1c2OCO1)OCO3` (configuration not stated), the “activity change, negative = inhibition” value is -3.98% (inactive).
On the same count and under the same terms, the value for `COc1ccc(CCN)cc1O` was 6.44% (inactive).

Test system in a further assay: not listed separately
In words: qHTS for differential inhibitors of proliferation of Plasmodium falciparum line GB4 (AID 1816).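 Note: parasite growth measured after 72 h incubation; 0% = vehicle DMSO and -100% = reference inhibitor.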 The note with it: Potency: Plasmodium falciparum GB4 proliferation inhibition; series mostly up to 28.7 µM; activity change, negative = inhibition: at the top concentration.
Regarding `COc1cc(CCN)ccc1O`, the “activity change, negative = inhibition” value is -7.57% (inactive).
In the case of `C[N+]1(C)CCc2cc3c(cc2C1C1OC(=O)c2c1ccc1c2OCO1)OCO3` (configuration not stated), the “activity change, negative = inhibition” value is -18.7% (inactive).
Same read-out and setting: as for `COc1ccc(CCN)cc1O`, the figure is -5.71% (inactive).

Test system in a further assay: not listed separately
In words: qHTS for differential inhibitors of proliferation of Plasmodium falciparum line 3D7 (AID 1876).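 For activity, negative = inhibition: parasite growth measured after three days of culture; 0% = vehicle wells and -100% = reference inhibitor wells.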 Note: potency is the fitted concentration of half-maximal effect. To be noted: P. falciparum 3D7 proliferation inhibition; series mostly up to 28.7 µM; activity, negative = inhibition: at the top concentration. For orientation: In qHTS, concentration-response curves come from the screen itself.
Regarding `COc1ccc2[nH]cc(CCN(C)C)c2c1`, the “activity, negative = inhibition” value was -9.04% (inactive).
As for `COc1cc(CCN)ccc1O`, the “activity, negative = inhibition” value is -3.25% (inactive).
Consider `C[N+]1(C)CCc2cc3c(cc2C1C1OC(=O)c2c1ccc1c2OCO1)OCO3` (configuration not stated), for which the Potency was 8.91 µM (active).
As for `COc1ccc(CCN)cc1O`, the “activity, negative = inhibition” value is -3.96% (inactive).

Test system in a further assay: not listed separately
The assay is described as follows: qHTS for differential inhibitors of proliferation of Plasmodium falciparum line D10 (AID 1877).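 Note: parasites grown with compound for 72 h before DNA staining; plate controls were vehicle wells for no effect and reference inhibitor wells for full effect.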 The note with it: series mostly up to 28.7 µM; activity change, negative = inhibition: at the top concentration.
Regarding `COc1ccc2[nH]cc(CCN(C)C)c2c1`, the “activity change, negative = inhibition” value is -9.52% (inactive).
`COc1cc(CCN)ccc1O`: the “activity change, negative = inhibition” value was -4.51% (inactive).
For the compound `C[N+]1(C)CCc2cc3c(cc2C1C1OC(=O)c2c1ccc1c2OCO1)OCO3` (configuration not stated), the “activity change, negative = inhibition” value is -6.84% (inactive).
Same read-out and setting: the value for `COc1ccc(CCN)cc1O` was -1.9% (inactive).

Test system in another assay: not listed separately
The assay is described as follows: qHTS for differential inhibitors of proliferation of Plasmodium falciparum line Dd2 (AID 1882).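 Note: plate controls were DMSO vehicle for no effect and 0.29 µM artemisinin for full effect; nearly all actives have a fitted effect of over 65% in size.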 The note with it: Potency: Plasmodium falciparum Dd2 proliferation inhibition; series mostly up to 28.7 µM; activity change, negative = inhibition: at the top concentration. The method, boiled down:
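SYBR Green DNA fluorescence (ex 485, em 535 nm) after overnight lysis quantifies parasite growth; compound exposure lasted 72 h at 37 C on infected red cells at 2.5% hematocrit, 0.3% parasitemia (final). Artemisinin 0.29 uM and vehicle wells define normalization.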
On to `C[C@@H]1O[C@@H](O[C@H]2C[C@@H](O)[C@]3(CO)[C@@H]4C(CC[C@]3(O)C2)[C@@]2(O)CC[C@H](C3=CC(=O)OC3)[C@@]2(C)C[C@H]4O)[C@H](O)[C@H](O)[C@H]1O` (some centres not stated), for which the “activity change, negative = inhibition” value was 0.174% (inactive).
On to `COc1ccc2[nH]cc(CCN(C)C)c2c1`, for which the “activity change, negative = inhibition” value was -18.5% (inactive).
Consider `COc1cc(CCN)ccc1O`, for which the “activity change, negative = inhibition” value was 6.24% (inactive).
With `C[N+]1(C)CCc2cc3c(cc2C1C1OC(=O)c2c1ccc1c2OCO1)OCO3` (configuration not stated), the “activity change, negative = inhibition” value is -5.88% (inactive).
On the same count and under the same terms, as for `COc1ccc(CCN)cc1O`, the figure is 0.268% (inactive).

Test system in another assay: not listed separately
The assay is described as follows: qHTS for differential inhibitors of proliferation of Plasmodium falciparum line W2 (AID 1883).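 For activity change, negative = inhibition: 0% = vehicle wells and -100% = control inhibitor wells.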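 Note: parasites grown with compound for 72 h before lysis and staining.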 Note: potency is the fitted concentration of half-maximal effect. To be noted: Potency: Plasmodium falciparum W2 proliferation inhibition; series mostly up to 28.7 µM; activity change, negative = inhibition: at the top concentration.
`C[C@@H]1O[C@@H](O[C@H]2C[C@@H](O)[C@]3(CO)[C@@H]4C(CC[C@]3(O)C2)[C@@]2(O)CC[C@H](C3=CC(=O)OC3)[C@@]2(C)C[C@H]4O)[C@H](O)[C@H](O)[C@H]1O` (some centres not stated): the Potency is 11.2 µM (active).
Turning to `COc1cc(CCN)ccc1O`, the “activity change, negative = inhibition” value is -3.24% (inactive).
On the same count and under the same terms, as for `COc1ccc(CCN)cc1O`, the figure is -16% (inactive).

Test system in the next assay: not listed separately
The assay is described as follows: qHTS for differential inhibitors of proliferation of Plasmodium falciparum line HB3 (AID 1886).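 Note: parasites grown with compound for 72 h before SYBR Green readout; plate controls were vehicle for no effect and reference inhibitor for full effect.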 The note with it: Potency: Plasmodium falciparum HB3 proliferation inhibition; series mostly up to 28.7 µM; activity change, negative = inhibition: at the top concentration.
On to `COc1ccc2[nH]cc(CCN(C)C)c2c1`, for which the “activity change, negative = inhibition” value was -2.2% (inactive).
For `COc1cc(CCN)ccc1O`, the “activity change, negative = inhibition” value was -3.63% (inactive).
Still for that read-out and setting: as for `C[N+]1(C)CCc2cc3c(cc2C1C1OC(=O)c2c1ccc1c2OCO1)OCO3` (configuration not stated), the figure is -9.91% (inactive); as for `COc1ccc(CCN)cc1O`, 1.1% (inactive).

A further assay has as its target ATP-dependent DNA helicase Q1 (Homo sapiens) (UniProt P46063). The assay is described as follows: qHTS Validation Assay for Inhibitors of RecQ-Like Dna Helicase 1 (RECQ1) (AID 2353).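 Note: plate controls were DMSO vehicle for no effect and enzyme-free control for full effect.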 The note with it: recombinant RECQ1 helicase DNA unwinding assay; series mostly up to 25.6 µM; activity change, negative = inhibition: at the top concentration. The procedure, abridged:
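RECQ1T1 50 nM; forked duplex (20 bp + 30-nt ss tails) 200 nM, ATP 2 mM final; pH 8.0, 2 mM MgCl2, 2.5 ug/ml poly(dI-dC); 15 min compound preincubation; discontinuous kinetic read over 2 h at RT.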
Consider `C[C@@H]1O[C@@H](O[C@H]2C[C@@H](O)[C@]3(CO)[C@@H]4C(CC[C@]3(O)C2)[C@@]2(O)CC[C@H](C3=CC(=O)OC3)[C@@]2(C)C[C@H]4O)[C@H](O)[C@H](O)[C@H]1O` (some centres not stated), for which the “activity change, negative = inhibition” value was -2.29% (inactive).
The same measure, in the same setting: as for `COc1ccc2[nH]cc(CCN(C)C)c2c1`, the figure is -4.97% (inactive).
As for `COc1cc(CCN)ccc1O`, the “activity change, negative = inhibition” value is -6.71% (inactive).
On the same count and under the same terms, the value for `C[N+]1(C)CCc2cc3c(cc2C1C1OC(=O)c2c1ccc1c2OCO1)OCO3` (configuration not stated) was 1.68% (inactive); that for `COc1ccc(CCN)cc1O` was -0.582% (inactive).
